Structures can show the parent of a compound that is named as a salt.
The molecules below were run on A549-ACTB-RAB5A (assay: phenotypically active (imaging signature differs from DMSO and reproducible) at any of 0.3-9 uM (binary (1 = active, 0 = inactive)); higher = active). Settings: treatment time: 24 h.
Summary of the method: (§1)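 Phenotypic activity depended on meeting both a deviation and a reproducibility criterion. The fifteen gene-edited A549, HepG2 and WPMY1 reporter lines were treated at 0.3, 1, 3 or 9 µM for 24 h, four wells each, then imaged live with features normalised to solvent control wells. Deviation required ≥3 of 4 wells past the 95th percentile of control Euclidean distances, and reproducibility a median replicate Pearson correlation above the 95th percentile of non-replicates.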

Structure (SMILES) | phenotypically active
O=C1NC(=O)c2c1c1c3ccccc3n3c1c1c2c2ccccc2n1C1CCC3O1 | 1 (active)
Cc1sc2c(c1C)C(c1ccc(Cl)cc1)=N[C@@H](CC(=O)OC(C)(C)C)c1nnc(C)n1-2 | 1 (active)
CN1C[C@H](C(=O)N[C@]2(C)O[C@@]3(O)[C@@H]4CCCN4C(=O)[C@H](Cc4ccccc4)N3C2=O)C[C@@H]2c3cccc4[nH]cc(c34)C[C@H]21.CN1C[C@H](C(=O)N[C@]2(C)O[C@@]3(O)[C@@H]4CCCN4C(=O)[C@H](Cc4ccccc4)N3C2=O)C[C@@H]2c3cccc4[nH]cc(c34)C[C@H]21 [dihydroergotamine] | 1 (active)
C[C@@]12C(=O)OC(=O)[C@]1(C)[C@H]1CC[C@@H]2O1 [Cantharidin] | 1 (active)
COc1cc2c(c(OC)c1OC)-c1ccc(OC)c(=O)cc1[C@@H](NC(C)=O)CC2 [colchicine] | 1 (active)
CC(C)(O)[C@H]1O[C@H]2CC[C@@]3(C)[C@@](O)(CC[C@H]4Cc5c([nH]c6ccccc56)[C@@]43C)C2=CC1=O [paxilline] | 1 (active)
N#CC(C#N)=NNc1cccc(Cl)c1 | 1 (active)
Cc1c(C(=O)Nc2cccc(C(F)(F)F)c2)cc(-c2ccccc2)n1CCCN1CCOCC1 | 1 (active)
CCN1CCN(C(=O)Cc2ccc(Nc3ncc(F)c(Nc4ccc(C(=O)Nc5ccccc5Cl)cc4)n3)cc2)CC1 | 1 (active)
CC(C)(C)c1cc(C=C(C#N)C#N)cc(Br)c1O | 0 (inactive)
O=C(NCCN1CCC2(CC1)C(=O)NCN2c1cccc(F)c1)c1ccc(F)c(F)c1 [ML 298 hydrochloride] | 1 (active)
CC(C)(N)Cc1ccccc1 [phentermine] | 0 (inactive)
CCn1cnc2c(Nc3cccc(Cl)c3)nc(N[C@H]3CCCC[C@H]3N)nc21 | 1 (active)
O=C(Nc1ccncc1)C(=O)c1cn(Cc2ccc(Cl)cc2)c2ccccc12 [Indibulin] | 1 (active)
CC[C@@H](C(=O)[C@@H](C)[C@@H](O)[C@H](C)[C@@H]1O[C@@H]([C@@H](CC)C(=O)O)CC[C@@H]1C)[C@H]1O[C@]2(C=C[C@@H](O)[C@]3(CC[C@@](C)([C@H]4CC[C@](O)(CC)[C@H](C)O4)O3)O2)[C@H](C)C[C@@H]1C [Salinomycin Sodium] | 1 (active)
CC[C@@H](CO)NC(=O)[C@@H]1C=C2c3cccc4c3c(cn4C)C[C@H]2N(C)C1 [methysergide] | 0 (inactive)
CN1C[C@H](C(=O)N[C@]2(C)O[C@@]3(O)[C@@H]4CCCN4C(=O)[C@H](Cc4ccccc4)N3C2=O)C=C2c3cccc4[nH]cc(c34)C[C@H]21 [ergotamine] | 1 (active)
C[C@H](CCC(=O)O)C[C@H](C)C[C@H](C)C(=O)/C=C(\O)[C@H](C)C[C@H](C)C/C=C/[C@@H](C)[C@@H](O)[C@@H](C)[C@@H](O)C[C@@H]1CC[C@@](C)([C@H]2CC[C@@](C)([C@@H](C)O)O2)O1 [Ionomycin free acid] | 0 (inactive)
N#CC(C#N)=NNc1ccc(OC(F)(F)F)cc1 | 1 (active)
COC1=CC(C)=C[C@@H](C)[C@@H](O)[C@@H](C)CC(C)=CC=C[C@H](OC)[C@@H]([C@@H](C)[C@@H](O)[C@H](C)[C@@]2(O)C[C@@H](O)[C@H](C)[C@@H](C(C)C)O2)OC1=O [Bafilomycin A1] | 1 (active)
COc1cc([C@@H]2c3cc4c(cc3[C@H](O)[C@H]3COC(=O)[C@H]23)OCO4)cc(OC)c1OC [Podophyllotoxin] | 1 (active)
CC[C@]12C=CCN3CC[C@]4(C(=C(C(=O)OC)C1)Nc1ccccc14)[C@@H]32 [Tabersonine dichlorhydrate] | 1 (active)

What follows are molecules tested on A549-CANX-COX4 in the same assay as above. Settings: treatment time: 24 h.
Summary of the method: as §1

Structure (SMILES) | phenotypically active
CC[C@H]1CN2CC[C@H]1C[C@@H]2[C@@H](O)c1ccnc2ccc(OC)cc12 [Hydroquinidine HCl] | 0 (inactive)
COc1cc2c(c(OC)c1OC)-c1ccc(O)c(=O)cc1[C@@H](N)CC2 [Trimethylcolchicinic acid] | 1 (active)
C[C@@]1(CO)[C@H](O)CC[C@@]2(C)[C@H]1CC[C@H]1C[C@@H]3C[C@@]12CC[C@]3(O)CO [Aphidicolin] | 1 (active)
COC(=O)[C@@]1(O)C[C@H]2O[C@]1(C)n1c3ccccc3c3c4c(c5c6ccccc6n2c5c31)C(=O)NC4 | 1 (active)
COc1ccc(N(C(=O)Oc2c(C)cccc2C)c2ccnc(Nc3ccc(N4CCN(C)CC4)cc3)n2)c(OC)c1 | 1 (active)
COc1ccc2c(c[n+](C)c3c4cc5c(cc4ccc23)OCO5)c1OC [Chelerythrine chloride] | 0 (inactive)
CC[C@@H]1C=CC=CC[C@H](C)[C@@H](O)[C@](C)(O)C(=O)[C@H](C)[C@@H](O)[C@H](C)C(=O)[C@H](C)[C@@H](O)[C@H](C)C=CC(=O)O[C@H]2[C@@H](C)[C@@H](CC1)O[C@@]1(CC[C@@H](C)[C@@H](C[C@H](C)O)O1)[C@@H]2C [Oligomycin A] | 1 (active)
CC(C)[C@@]1(NC(=O)[C@@H]2C[C@@H]3c4cccc5[nH]cc(c45)C[C@H]3N(C)C2)O[C@@]2(O)[C@@H]3CCCN3C(=O)[C@H](Cc3ccccc3)N2C1=O [Dihydroergocristine mesylate] | 1 (active)
O=c1[nH]c2ccccc2n1C1CCN(CCCC(c2ccc(F)cc2)c2ccc(F)cc2)CC1 [pimozide] | 0 (inactive)
C[C@]12CC[C@H]3[C@@H](CC[C@]4(O)C[C@@H](O)CC[C@]34C=O)[C@@]1(O)CC[C@@H]2C1=CC(=O)OC1 [Strophanthidin] | 1 (active)
CN1CCC2=C[C@H](O)[C@H]3OC(=O)c4cc5c(cc4[C@H]3[C@@H]21)OCO5 [Hippeastrine hydrobromide] | 0 (inactive)
C=C1[C@@H](O)C2C=CC[C@H](C)C(=O)[C@](C)(O)C=C[C@@H](OC(C)=O)[C@]23C(=O)N[C@H](Cc2ccccc2)[C@@H]3[C@@H]1C (stereo partly drawn) [Cytochalasin D] | 1 (active)
COc1ccc(C[C@H]2NC[C@H](O)[C@H]2OC(C)=O)cc1 [Anisomycin] | 1 (active)
C[C@@H]1CC[C@H]2[C@@H](C)C(=O)O[C@@H]3O[C@@]4(C)CC[C@@H]1[C@]32OO4 [Artemisinin] | 0 (inactive)
O=C1NC(=O)c2c1c1c3ccccc3n3c1c1c2c2ccccc2n1C1CCC3O1 | 0 (inactive)
Cc1sc2c(c1C)C(c1ccc(Cl)cc1)=N[C@@H](CC(=O)OC(C)(C)C)c1nnc(C)n1-2 | 1 (active)
CN1C[C@H](C(=O)N[C@]2(C)O[C@@]3(O)[C@@H]4CCCN4C(=O)[C@H](Cc4ccccc4)N3C2=O)C[C@@H]2c3cccc4[nH]cc(c34)C[C@H]21.CN1C[C@H](C(=O)N[C@]2(C)O[C@@]3(O)[C@@H]4CCCN4C(=O)[C@H](Cc4ccccc4)N3C2=O)C[C@@H]2c3cccc4[nH]cc(c34)C[C@H]21 [dihydroergotamine] | 0 (inactive)
C[C@@]12C(=O)OC(=O)[C@]1(C)[C@H]1CC[C@@H]2O1 [Cantharidin] | 1 (active)

Structure (SMILES) | phenotypically active
COc1cc2c(c(OC)c1OC)-c1ccc(OC)c(=O)cc1[C@@H](NC(C)=O)CC2 [colchicine] | 1 (active)
CC(C)(O)[C@H]1O[C@H]2CC[C@@]3(C)[C@@](O)(CC[C@H]4Cc5c([nH]c6ccccc56)[C@@]43C)C2=CC1=O [paxilline] | 0 (inactive)
N#CC(C#N)=NNc1cccc(Cl)c1 | 1 (active)
Cc1c(C(=O)Nc2cccc(C(F)(F)F)c2)cc(-c2ccccc2)n1CCCN1CCOCC1 | 0 (inactive)
CCN1CCN(C(=O)Cc2ccc(Nc3ncc(F)c(Nc4ccc(C(=O)Nc5ccccc5Cl)cc4)n3)cc2)CC1 | 1 (active)
CC(C)(C)c1cc(C=C(C#N)C#N)cc(Br)c1O | 0 (inactive)
O=C(NCCN1CCC2(CC1)C(=O)NCN2c1cccc(F)c1)c1ccc(F)c(F)c1 [ML 298 hydrochloride] | 1 (active)
CC(C)(N)Cc1ccccc1 [phentermine] | 1 (active)
CCn1cnc2c(Nc3cccc(Cl)c3)nc(N[C@H]3CCCC[C@H]3N)nc21 | 1 (active)
O=C(Nc1ccncc1)C(=O)c1cn(Cc2ccc(Cl)cc2)c2ccccc12 [Indibulin] | 0 (inactive)
CC[C@@H](C(=O)[C@@H](C)[C@@H](O)[C@H](C)[C@@H]1O[C@@H]([C@@H](CC)C(=O)O)CC[C@@H]1C)[C@H]1O[C@]2(C=C[C@@H](O)[C@]3(CC[C@@](C)([C@H]4CC[C@](O)(CC)[C@H](C)O4)O3)O2)[C@H](C)C[C@@H]1C [Salinomycin Sodium] | 1 (active)
CC[C@@H](CO)NC(=O)[C@@H]1C=C2c3cccc4c3c(cn4C)C[C@H]2N(C)C1 [methysergide] | 0 (inactive)
CN1C[C@H](C(=O)N[C@]2(C)O[C@@]3(O)[C@@H]4CCCN4C(=O)[C@H](Cc4ccccc4)N3C2=O)C=C2c3cccc4[nH]cc(c34)C[C@H]21 [ergotamine] | 1 (active)
C[C@H](CCC(=O)O)C[C@H](C)C[C@H](C)C(=O)/C=C(\O)[C@H](C)C[C@H](C)C/C=C/[C@@H](C)[C@@H](O)[C@@H](C)[C@@H](O)C[C@@H]1CC[C@@](C)([C@H]2CC[C@@](C)([C@@H](C)O)O2)O1 [Ionomycin free acid] | 1 (active)
N#CC(C#N)=NNc1ccc(OC(F)(F)F)cc1 | 1 (active)
COC1=CC(C)=C[C@@H](C)[C@@H](O)[C@@H](C)CC(C)=CC=C[C@H](OC)[C@@H]([C@@H](C)[C@@H](O)[C@H](C)[C@@]2(O)C[C@@H](O)[C@H](C)[C@@H](C(C)C)O2)OC1=O [Bafilomycin A1] | 1 (active)
COc1cc([C@@H]2c3cc4c(cc3[C@H](O)[C@H]3COC(=O)[C@H]23)OCO4)cc(OC)c1OC [Podophyllotoxin] | 1 (active)
CC[C@]12C=CCN3CC[C@]4(C(=C(C(=O)OC)C1)Nc1ccccc14)[C@@H]32 [Tabersonine dichlorhydrate] | 1 (active)
